# Measurements taken from the supplement of paper PMC8728848.
# This is one part of a sample in which the strongest signals are shown more often than they occur.
# B1: rCNL (Clitocybe nebularis), B2ZRS9 (protein)
# chain: SITPGTYNITNVAYTNRLIDLTGSNPAENTLIIGHHLNKTPSGYGNQQWTLVQLPHTTIYTMQAVNPQSYVRVRDDNLVDGAALVGSQQPTPVSIESAGNSGQFRIKIPNLGLALTLPSDANSTPIVLGEVDETSTNQLWAFESVSAV
# What was measured:
# Test in all cases: glycan array binding signal (z-score within array); higher = stronger binding
# Conditions in all cases: glycan notation: IUPAC condensed, linker removed
# [1] = molecular target: Fuc(a1-2)Gal(b1-4)GlcNAc(b1-2)Man(a1-3)[Fuc(a1-2)Gal(b1-4)GlcNAc(b1-2)Man(a1-6)]Man(b1-4)GlcNAc(b1-4)[Fuc(a1-6)]GlcNAc
# Procedure, shortened: (§1)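 Glycan array data came from 3228 arrays in the Consortium for Functional Glycomics database, and only arrays with an available protein sequence were kept. Glycan names were put into IUPAC-condensed notation, and columns mapping to the same glycan were averaged. The binding signal is a within-array Z-score, averaged across arrays of one protein sequence run at different concentrations or buffers and across linkers. A negative Z-score can be read as non-binding.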
# [2] = molecular target: Fuc(a1-2)[Gal(a1-3)]Gal(b1-3)GalNAc
# Procedure, shortened: as §1
# [3] = molecular target: Fuc(a1-2)[Gal(a1-3)]Gal(b1-4)GlcNAc(b1-2)Man
# Procedure, shortened: as §1
# [4] = molecular target: Fuc(a1-2)[GalNAc(a1-3)]Gal(b1-3)GalNAc(a1-3)[Fuc(a1-2)]Gal(b1-4)GlcNAc
# Procedure, shortened: as §1
# [5] = molecular target: Fuc(a1-2)[GalNAc(a1-3)]Gal(b1-4)GlcNAc
# Procedure, shortened: as §1
# [6] = molecular target: Fuc(a1-2)[GalNAc(a1-3)]Gal(b1-4)GlcNAc(b1-2)Man
# Procedure, shortened: as §1
# [7] = molecular target: Fuc(a1-2)[GalNAc(a1-3)]Gal(b1-4)GlcNAc(b1-2)Man(a1-3)[Fuc(a1-2)[GalNAc(a1-3)]Gal(b1-4)GlcNAc(b1-2)Man(a1-6)]Man(b1-4)GlcNAc(b1-4)GlcNAc
# Procedure, shortened: as §1
# [8] = molecular target: Fuc(a1-2)[GalNAc(a1-3)]Gal(b1-4)GlcNAc(b1-3)Gal(b1-4)GlcNAc
# Procedure, shortened: as §1
# [9] = molecular target: Fuc(a1-2)[GalNAc(a1-3)]Gal(b1-4)GlcNAc(b1-3)Gal(b1-4)GlcNAc(b1-3)Gal(b1-4)GlcNAc
# Procedure, shortened: as §1
# [10] = molecular target: Fuc(a1-3)[Gal(b1-4)]GlcNAc
# Procedure, shortened: as §1
# [11] = molecular target: Gal(a1-3)Gal
# Procedure, shortened: as §1
# [12] = molecular target: Gal(a1-3)Gal(b1-3)[Fuc(a1-4)]GlcNAc(b1-2)Man(a1-3)[Gal(a1-3)Gal(b1-3)[Fuc(a1-4)]GlcNAc(b1-2)Man(a1-6)]Man(b1-4)GlcNAc(b1-4)GlcNAc
# Procedure, shortened: as §1
# [13] = molecular target: Gal(a1-3)Gal(b1-4)GlcNAc
# Procedure, shortened: as §1
# [14] = molecular target: Gal(a1-3)Gal(b1-4)GlcNAc(b1-3)GalNAc
# Procedure, shortened: as §1
# [15] = molecular target: Gal(a1-4)Gal(b1-3)GlcNAc(b1-2)Man(a1-3)[Gal(a1-4)Gal(b1-3)GlcNAc(b1-2)Man(a1-6)]Man(b1-4)GlcNAc(b1-4)GlcNAc
# Procedure, shortened: as §1
# [16] = molecular target: Gal(a1-4)Gal(b1-4)Glc
# Procedure, shortened: as §1
# [17] = molecular target: Gal(b1-3)GalNAc(b1-4)Gal(b1-4)Glc
# Procedure, shortened: as §1
# [18] = molecular target: Gal(b1-3)GlcNAc(a1-3)Gal(b1-4)GlcNAc
# Procedure, shortened: as §1
# [19] = molecular target: Gal(b1-3)GlcNAc(b1-3)Gal(b1-4)GlcNAc(b1-3)Gal(b1-4)GlcNAc(b1-2)[Gal(b1-3)GlcNAc(b1-3)Gal(b1-4)GlcNAc(b1-3)Gal(b1-4)GlcNAc(b1-6)]Man(a1-6)[Gal(b1-3)GlcNAc(b1-3)Gal(b1-4)GlcNAc(b1-3)Gal(b1-4)GlcNAc(b1-2)Man(a1-3)]Man(b1-4)GlcNAc(b1-4)[Fuc(a1-6)]GlcNAc
# Procedure, shortened: as §1
# [20] = molecular target: Gal(b1-3)GlcNAc(b1-6)[Gal(b1-3)]GalNAc
# Procedure, shortened: as §1
# [21] = molecular target: Gal(b1-3)GlcNAc6S
# Procedure, shortened: as §1
# [22] = molecular target: Gal(b1-3)[Neu5Ac(b2-6)]GalNAc
# Procedure, shortened: as §1
# [23] = molecular target: Gal(b1-4)Gal
# Procedure, shortened: as §1
# [24] = molecular target: Gal(b1-4)GlcNAc(b1-2)Man(a1-3)Man(b1-4)GlcNAc(b1-4)GlcNAc
# Procedure, shortened: as §1
# [25] = molecular target: Gal(b1-4)GlcNAc(b1-2)Man(a1-3)[Gal(b1-4)GlcNAc(b1-2)Man(a1-6)]Man(b1-4)GlcNAc(b1-4)GlcNAc
# Procedure, shortened: as §1
# [26] = molecular target: Gal(b1-4)GlcNAc(b1-2)[Gal(b1-4)GlcNAc(b1-4)]Man(a1-3)[GlcNAc(b1-4)][Gal(b1-4)GlcNAc(b1-2)[Gal(b1-4)GlcNAc(b1-6)]Man(a1-6)]Man(b1-4)GlcNAc(b1-4)GlcNAc
# Procedure, shortened: as §1
# [27] = molecular target: Gal(b1-4)GlcNAc(b1-3)Gal(b1-4)GlcNAc(b1-2)[Gal(b1-4)GlcNAc(b1-3)Gal(b1-4)GlcNAc(b1-6)]Man(a1-6)[Gal(b1-4)GlcNAc(b1-3)Gal(b1-4)GlcNAc(b1-2)Man(a1-3)]Man(b1-4)GlcNAc(b1-4)[Fuc(a1-6)]GlcNAc
# Procedure, shortened: as §1
# [28] = molecular target: Gal3S6S(b1-4)GlcNAc6S
# Procedure, shortened: as §1
# [29] = molecular target: Gal6S(b1-3)GlcNAc
# Procedure, shortened: as §1
# [30] = molecular target: GalNAc(a1-3)GalNAc(b1-3)Gal(a1-4)Gal(b1-4)Glc
# Procedure, shortened: as §1
binder,measurement,setting,value
B1,glycan array binding signal (z-score),[1],-0.116
same,glycan array binding signal (z-score),[2],-0.222
same,glycan array binding signal (z-score),[3],-0.215
same,glycan array binding signal (z-score),[4],2.47
same,glycan array binding signal (z-score),[5],3.08
same,glycan array binding signal (z-score),[6],3.12
same,glycan array binding signal (z-score),[7],4
same,glycan array binding signal (z-score),[8],3.46
same,glycan array binding signal (z-score),[9],3.25
same,glycan array binding signal (z-score),[10],-0.299
same,glycan array binding signal (z-score),[11],-0.297
same,glycan array binding signal (z-score),[12],-0.27
same,glycan array binding signal (z-score),[13],-0.098
same,glycan array binding signal (z-score),[14],-0.129
same,glycan array binding signal (z-score),[15],-0.187
same,glycan array binding signal (z-score),[16],-0.261
same,glycan array binding signal (z-score),[17],-0.287
same,glycan array binding signal (z-score),[18],-0.21
same,glycan array binding signal (z-score),[19],-0.203
same,glycan array binding signal (z-score),[20],-0.215
same,glycan array binding signal (z-score),[21],-0.226
same,glycan array binding signal (z-score),[22],-0.305
same,glycan array binding signal (z-score),[23],-0.215
same,glycan array binding signal (z-score),[24],-0.275
same,glycan array binding signal (z-score),[25],-0.13
same,glycan array binding signal (z-score),[26],-0.041
same,glycan array binding signal (z-score),[27],-0.147
same,glycan array binding signal (z-score),[28],-0.283
same,glycan array binding signal (z-score),[29],-0.224
same,glycan array binding signal (z-score),[30],-0.001
